# The OligoGym collection
# Molecular target: SELO
# Assay: pooled miR-30 sensor sort-seq; sequence = guide strand
# Details: shRNA
# Further: reference of the scale not given here.
row,Sequence,sensor-assay potency score (higher = more potent)
1,TGTTTGTGAAGTCGGCACCGGT,-1.02
2,TTGAGCTGCAGCTCCCAGCGCT,-0.647
3,TTGTCGGTGTTGAGCACGCCGT,-1.37
4,TTGCCGCTGAAGAACAGCGCGG,-1.34
5,TCGCTGCATAGAAACTCCCGGA,-0.819
6,AACACGTCGCGCACCACCGTGG,-0.914
7,TTTCTCTGCACGCTGTCGCTGG,-0.303

# Molecular target: SEMA3B
# Assay: as above
# Details: shRNA
row,Sequence,sensor-assay potency score (higher = more potent)
1,TAGATTTTGTCGTCGTCTGGGT,0.074
2,TACCTTGACAAACTTGGGCTCA,-0.131
3,ATGCTGTACACGCACACCGCAG,-1.8
4,TCTCCGGAGCACAACGTGCTGG,-0.802
5,TCACACTCCAGAAAGGCGCTGC,0.144
6,AACTGGATGACATCGTCTGGGA,-0.898
7,TTGTGTTCCAGCAGCGCGGGAC,-0.691
8,TACTTTAGTACAGTCGGCCTGC,0.558
9,TTGGTGGAACTGAAGGTGCCAA,-0.717
10,TTGGAAGAAATTTGCATGCTGG,0.12
11,TTCAGGAACGTCGTCCACTTGT,-0.531
12,TTGCATGCTGGTGACAGCGGCC,-0.767

# Molecular target: SEMA5A
# Assay: as above
# Details: shRNA
row,Sequence,sensor-assay potency score (higher = more potent)
1,TCTTCCAGCAAACAGCTGCTTG,-1.24
2,ATTAGAGTCAAACACACACGGC,-0.728
3,ATCTCTTCCAGCAAACAGCTGC,-0.82
4,TTATGAAATATTATGGACCTAT,-0.515
5,TTAGAGTCAAACACACACGGCC,-0.151
6,TATCGTTCTTGCACACCCGGGC,-0.125
7,TTGAAGACGCACACAGCTGAGG,-0.713
8,TAGAACAGTACCGCATTTCGAT,-0.368
9,ATATCGTTCTTGCACACCCGGG,-1.15
10,TTCTTCGCTCTGAACTCCCGTA,-0.152
11,TTTCGATTCTCTGTCTTCCCAC,0.0611
12,TTGCAGTATCTTTCCTCGCGGT,-0.492

# Molecular target: SEMA6D
# Assay: as above
# Details: shRNA
row,Sequence,sensor-assay potency score (higher = more potent)
1,TTGAATAGTGATAGTCGACAGT,-0.481
2,TTGATTTGTATTATGTCTGTAA,0.267
3,TTTAGGAGAATCAATATTCTGT,-0.109
4,TTGGGTGGTAGCTCTTTCCGAC,-0.271
5,TTTCTTTCCTTGAAGCTCCATG,-0.704
6,TACTTTTTCAATGTCATCCATG,-0.449
7,TTTTACATGATCCATAACGCTC,-0.732
8,TACTGTATAAACTTGATCCCTG,0.49
9,TAATAGACTGCAGAACATCAAA,-1.03
